# Laboratory results as given in the supplement of paper PMC10849652.
# The full data set covers some 8,800 targets. This sample favours those with a hit. About 0.5% of all pairs of compound and target were hits. A number with no mark means an inactive call.
# Experiments:
# Test in all cases: log2 fold change, soluble protein after heating vs DMSO (PISA); higher = thermal stabilisation; K562 lysate, 10 uM; active = over 0.2 and 3.5 SD of the protein, either way, in both replicates (recomputed)
# alvocidib = compound: CN1CC[C@H](c2c(O)cc(O)c3c(=O)cc(-c4ccccc4Cl)oc23)[C@H](O)C1 [alvocidib]
# How it was run: (§1)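 Soluble protein was defined as the supernatant remaining after 21,000xg for 90 min, following pooling of heated aliquots and adjustment to 0.5% NP-40 at 4°C. Before that, crude K562 extract at 1 mg/mL protein in PBS pH 7.4 with 1 mM MgCl2 was treated with 10 μM compound for 30 min and heated for 3 min across 48°C-58°C. Quantification used TMTpro 16plex LC-MS/MS with channel sums equalised, and values are log-two fold changes in thermal stability relative to solvent controls from duplicates.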
# Tubastatin A = compound: CN1CCc2c(c3ccccc3n2Cc2ccc(C(=O)NO)cc2)C1 [Tubastatin A]
# How it was run: as §1
# [1] = compound: CNC(=O)C1=CC=CC=C1NC2=NC(=NC=C2Cl)NC3=C(C=C(C=C3)N4CCOCC4)OC
# How it was run: as §1
# defactinib = compound: CNC(=O)c1ccc(Nc2ncc(C(F)(F)F)c(NCc3nccnc3N(C)S(C)(=O)=O)n2)cc1 [defactinib]
# How it was run: as §1
# [2] = compound: CNc1nc(-c2ccc3c(N)n[nH]c3c2)cc(N2C[C@@H](C(=O)NC3CCCCC3)CC[C@H]2C)n1
# How it was run: as §1
# encorafenib = compound: COC(=O)N[C@@H](C)CNc1nccc(-c2cn(C(C)C)nc2-c2cc(Cl)cc(NS(C)(=O)=O)c2F)n1 [encorafenib]
# How it was run: as §1
# [3] = compound: COC(=O)[C@H](CCSC)NC(=O)C1=C(C=C(C=C1)NC[C@H](CS)N)C2=CC=CC=C2
# How it was run: as §1
# alisertib = compound: COc1cc(Nc2ncc3c(n2)-c2ccc(Cl)cc2C(c2c(F)cccc2OC)=NC3)ccc1C(=O)O [alisertib]
# How it was run: as §1
# [4] = compound: COc1cc2nc(-c3cc(F)ccc3O)nc(N[C@@H]3CNC[C@H]3C(C)(C)O)c2cc1OC
# How it was run: as §1
# gefitinib = compound: COc1cc2ncnc(Nc3ccc(F)c(Cl)c3)c2cc1OCCCN1CCOCC1 [gefitinib]
# How it was run: as §1
# lapatinib = compound: CS(=O)(=O)CCNCc1ccc(-c2ccc3ncnc(Nc4ccc(OCc5cccc(F)c5)c(Cl)c4)c3c2)o1 [lapatinib]
# How it was run: as §1
# pictilisib = compound: CS(=O)(=O)N1CCN(Cc2cc3nc(-c4cccc5[nH]ncc45)nc(N4CCOCC4)c3s2)CC1 [pictilisib]
# How it was run: as §1
# crizotinib = compound: C[C@@H](Oc1cc(-c2cnn(C3CCNCC3)c2)cnc1N)c1c(Cl)ccc(F)c1Cl [crizotinib]
# How it was run: as §1
# [5] = compound: C[C@H](C1=CC=C(C=C1)C(=O)NC2=C3C=CNC3=NC=C2)N
# How it was run: as §1
# duvelisib = compound: C[C@H](Nc1ncnc2nc[nH]c12)c1cc2cccc(Cl)c2c(=O)n1-c1ccccc1 [duvelisib]
# How it was run: as §1
# gandotinib = compound: Cc1cc(Nc2cc(CN3CCOCC3)c3nc(C)c(Cc4ccc(Cl)cc4F)n3n2)n[nH]1 [gandotinib]
# How it was run: as §1
# tozasertib = compound: Cc1cc(Nc2cc(N3CCN(C)CC3)nc(Sc3ccc(NC(=O)C4CC4)cc3)n2)n[nH]1 [tozasertib]
# How it was run: as §1
# doramapimod = compound: Cc1ccc(-n2nc(C(C)(C)C)cc2NC(=O)Nc2ccc(OCCN3CCOCC3)c3ccccc23)cc1 [doramapimod]
# How it was run: as §1
# bafetinib = compound: Cc1ccc(NC(=O)c2ccc(CN3CC[C@H](N(C)C)C3)c(C(F)(F)F)c2)cc1Nc1nccc(-c2cncnc2)n1 [bafetinib]
# How it was run: as §1
# [6] = compound: Cc1cccc(CC(=O)N2CCc3c2ccc(-c2cn(C)c4ncnc(N)c24)c3F)n1
# How it was run: as §1
# Sequence of UniProt P09884 (P09884 whole entry, looked up): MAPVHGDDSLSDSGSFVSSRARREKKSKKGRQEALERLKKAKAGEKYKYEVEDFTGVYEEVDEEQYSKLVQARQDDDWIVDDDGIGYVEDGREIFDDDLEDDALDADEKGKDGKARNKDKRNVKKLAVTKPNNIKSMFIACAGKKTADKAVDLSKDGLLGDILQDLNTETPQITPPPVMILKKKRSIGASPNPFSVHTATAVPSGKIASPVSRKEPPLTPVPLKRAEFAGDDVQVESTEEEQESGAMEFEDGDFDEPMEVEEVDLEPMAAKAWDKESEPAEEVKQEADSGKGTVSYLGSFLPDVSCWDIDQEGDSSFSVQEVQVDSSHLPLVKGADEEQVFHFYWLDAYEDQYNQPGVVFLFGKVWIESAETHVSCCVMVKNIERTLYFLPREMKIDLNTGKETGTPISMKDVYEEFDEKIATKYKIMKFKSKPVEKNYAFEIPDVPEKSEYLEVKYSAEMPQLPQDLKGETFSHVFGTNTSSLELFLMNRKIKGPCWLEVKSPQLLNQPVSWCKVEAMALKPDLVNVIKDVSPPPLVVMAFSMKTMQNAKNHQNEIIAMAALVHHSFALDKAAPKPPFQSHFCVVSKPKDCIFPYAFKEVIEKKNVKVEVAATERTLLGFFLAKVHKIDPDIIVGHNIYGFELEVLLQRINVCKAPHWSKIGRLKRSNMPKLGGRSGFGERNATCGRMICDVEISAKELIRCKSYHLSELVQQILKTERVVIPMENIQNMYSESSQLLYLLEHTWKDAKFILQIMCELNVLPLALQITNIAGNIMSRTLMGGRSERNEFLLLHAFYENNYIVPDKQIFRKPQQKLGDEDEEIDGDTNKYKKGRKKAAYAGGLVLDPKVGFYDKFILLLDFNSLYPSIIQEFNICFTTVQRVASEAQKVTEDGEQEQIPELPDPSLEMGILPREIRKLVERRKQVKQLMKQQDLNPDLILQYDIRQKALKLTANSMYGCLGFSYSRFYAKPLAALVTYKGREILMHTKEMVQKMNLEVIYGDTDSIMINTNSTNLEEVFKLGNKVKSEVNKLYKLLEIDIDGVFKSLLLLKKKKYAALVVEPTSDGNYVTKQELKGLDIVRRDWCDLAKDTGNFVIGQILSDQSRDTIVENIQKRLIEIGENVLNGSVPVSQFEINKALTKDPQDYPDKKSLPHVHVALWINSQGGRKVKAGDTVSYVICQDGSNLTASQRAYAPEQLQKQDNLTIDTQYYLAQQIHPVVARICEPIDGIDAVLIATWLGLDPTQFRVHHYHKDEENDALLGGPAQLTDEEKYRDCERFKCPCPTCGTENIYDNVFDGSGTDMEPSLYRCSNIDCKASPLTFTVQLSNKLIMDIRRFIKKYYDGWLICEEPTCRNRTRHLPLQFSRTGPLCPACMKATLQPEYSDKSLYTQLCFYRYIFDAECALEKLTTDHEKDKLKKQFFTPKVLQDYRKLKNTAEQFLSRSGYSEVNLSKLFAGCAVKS
# Sequence of UniProt O00459 (O00459 whole entry, looked up): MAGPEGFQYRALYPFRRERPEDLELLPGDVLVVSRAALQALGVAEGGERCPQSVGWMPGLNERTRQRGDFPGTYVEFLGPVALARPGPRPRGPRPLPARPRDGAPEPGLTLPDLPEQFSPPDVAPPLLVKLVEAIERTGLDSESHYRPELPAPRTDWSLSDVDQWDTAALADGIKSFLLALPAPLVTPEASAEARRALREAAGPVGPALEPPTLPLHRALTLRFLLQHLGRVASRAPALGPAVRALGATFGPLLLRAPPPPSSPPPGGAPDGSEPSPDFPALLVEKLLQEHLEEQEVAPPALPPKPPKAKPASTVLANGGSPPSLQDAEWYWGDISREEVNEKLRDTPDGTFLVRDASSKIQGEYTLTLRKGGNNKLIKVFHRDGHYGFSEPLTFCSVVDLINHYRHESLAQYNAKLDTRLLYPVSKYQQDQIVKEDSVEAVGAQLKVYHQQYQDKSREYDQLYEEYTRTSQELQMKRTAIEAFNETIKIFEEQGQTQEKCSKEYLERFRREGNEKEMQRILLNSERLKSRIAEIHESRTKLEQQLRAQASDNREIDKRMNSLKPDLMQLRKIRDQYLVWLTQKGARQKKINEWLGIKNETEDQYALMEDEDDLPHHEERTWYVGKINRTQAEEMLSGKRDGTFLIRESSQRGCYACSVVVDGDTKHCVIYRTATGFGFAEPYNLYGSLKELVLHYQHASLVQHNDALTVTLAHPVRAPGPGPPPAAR
# Sequence of UniProt Q10713 (Q10713 whole entry, looked up): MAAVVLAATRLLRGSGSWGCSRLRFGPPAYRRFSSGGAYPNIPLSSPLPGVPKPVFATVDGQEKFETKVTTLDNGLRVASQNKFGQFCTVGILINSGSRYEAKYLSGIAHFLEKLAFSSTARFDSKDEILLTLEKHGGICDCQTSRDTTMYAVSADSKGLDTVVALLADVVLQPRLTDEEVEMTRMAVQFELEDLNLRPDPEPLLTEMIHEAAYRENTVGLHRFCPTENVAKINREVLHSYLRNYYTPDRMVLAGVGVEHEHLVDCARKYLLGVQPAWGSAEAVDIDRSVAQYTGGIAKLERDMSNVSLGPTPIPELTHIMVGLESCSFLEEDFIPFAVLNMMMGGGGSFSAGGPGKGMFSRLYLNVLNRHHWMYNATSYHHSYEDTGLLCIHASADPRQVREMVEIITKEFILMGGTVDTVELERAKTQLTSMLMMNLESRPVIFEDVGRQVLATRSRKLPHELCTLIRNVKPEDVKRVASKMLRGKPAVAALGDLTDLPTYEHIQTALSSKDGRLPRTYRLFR
# Sequence of UniProt O00625 (O00625 whole entry, looked up): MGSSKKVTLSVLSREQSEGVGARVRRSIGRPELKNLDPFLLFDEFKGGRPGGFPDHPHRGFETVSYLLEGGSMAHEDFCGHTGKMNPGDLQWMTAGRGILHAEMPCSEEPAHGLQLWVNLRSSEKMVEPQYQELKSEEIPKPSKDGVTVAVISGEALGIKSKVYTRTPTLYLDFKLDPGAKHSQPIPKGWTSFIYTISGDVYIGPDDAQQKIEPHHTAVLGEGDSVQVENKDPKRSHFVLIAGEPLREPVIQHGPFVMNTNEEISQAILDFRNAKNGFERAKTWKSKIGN
# Sequence of UniProt P54278 (P54278 whole entry, looked up): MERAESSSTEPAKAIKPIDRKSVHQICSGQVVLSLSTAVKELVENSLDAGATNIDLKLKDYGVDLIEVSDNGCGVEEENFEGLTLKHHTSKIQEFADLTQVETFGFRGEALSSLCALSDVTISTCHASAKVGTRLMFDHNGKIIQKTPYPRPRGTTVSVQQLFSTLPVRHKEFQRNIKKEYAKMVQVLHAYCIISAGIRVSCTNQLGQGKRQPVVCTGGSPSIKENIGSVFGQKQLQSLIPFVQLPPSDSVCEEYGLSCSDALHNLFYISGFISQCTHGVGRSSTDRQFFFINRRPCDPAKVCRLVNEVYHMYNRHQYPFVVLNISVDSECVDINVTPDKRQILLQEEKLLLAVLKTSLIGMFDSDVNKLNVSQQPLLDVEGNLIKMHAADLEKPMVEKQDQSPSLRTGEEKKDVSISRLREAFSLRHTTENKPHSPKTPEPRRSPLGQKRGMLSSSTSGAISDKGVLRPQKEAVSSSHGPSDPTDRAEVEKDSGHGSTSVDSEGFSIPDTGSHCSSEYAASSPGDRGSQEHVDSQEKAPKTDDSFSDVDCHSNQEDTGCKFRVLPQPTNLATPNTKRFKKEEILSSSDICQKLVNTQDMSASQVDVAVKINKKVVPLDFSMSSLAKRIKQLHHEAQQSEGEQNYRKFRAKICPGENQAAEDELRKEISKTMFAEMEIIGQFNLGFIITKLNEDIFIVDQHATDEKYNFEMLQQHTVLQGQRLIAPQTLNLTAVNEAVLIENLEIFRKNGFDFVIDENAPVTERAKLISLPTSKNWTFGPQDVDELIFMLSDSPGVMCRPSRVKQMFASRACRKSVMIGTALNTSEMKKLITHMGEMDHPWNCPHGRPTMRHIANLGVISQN
# Sequence of UniProt Q9BTU6 (Q9BTU6 whole entry, looked up): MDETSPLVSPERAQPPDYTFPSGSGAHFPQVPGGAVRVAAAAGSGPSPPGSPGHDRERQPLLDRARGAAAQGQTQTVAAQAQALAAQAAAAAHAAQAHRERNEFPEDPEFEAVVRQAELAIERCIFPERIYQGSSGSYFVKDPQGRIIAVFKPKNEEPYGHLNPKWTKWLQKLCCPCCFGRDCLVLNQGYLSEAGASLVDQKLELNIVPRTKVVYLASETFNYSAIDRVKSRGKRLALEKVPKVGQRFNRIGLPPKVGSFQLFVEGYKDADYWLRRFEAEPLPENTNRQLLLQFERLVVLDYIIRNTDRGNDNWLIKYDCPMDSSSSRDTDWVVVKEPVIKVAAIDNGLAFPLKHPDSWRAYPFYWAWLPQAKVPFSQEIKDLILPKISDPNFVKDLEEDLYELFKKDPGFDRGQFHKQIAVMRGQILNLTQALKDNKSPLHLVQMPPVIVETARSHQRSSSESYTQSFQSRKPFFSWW
# Sequence of UniProt O15530 (O15530 whole entry, looked up): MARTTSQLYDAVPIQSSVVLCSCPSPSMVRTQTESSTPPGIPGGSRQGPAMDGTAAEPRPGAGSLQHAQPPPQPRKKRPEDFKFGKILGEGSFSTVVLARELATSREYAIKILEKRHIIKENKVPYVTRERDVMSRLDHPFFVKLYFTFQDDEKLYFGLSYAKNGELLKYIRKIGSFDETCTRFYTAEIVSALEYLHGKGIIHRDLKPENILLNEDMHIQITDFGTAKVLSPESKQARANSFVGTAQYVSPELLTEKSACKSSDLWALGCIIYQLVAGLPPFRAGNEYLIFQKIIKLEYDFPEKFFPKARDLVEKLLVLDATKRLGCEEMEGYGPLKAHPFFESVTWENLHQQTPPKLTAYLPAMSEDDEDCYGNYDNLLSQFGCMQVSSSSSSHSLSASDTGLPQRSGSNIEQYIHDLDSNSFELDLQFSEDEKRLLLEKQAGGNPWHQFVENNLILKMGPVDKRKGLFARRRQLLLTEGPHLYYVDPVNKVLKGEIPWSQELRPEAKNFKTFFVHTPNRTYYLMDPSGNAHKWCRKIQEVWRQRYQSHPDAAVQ
Target,log2 fold change (alvocidib),log2 fold change (Tubastatin A),log2 fold change [1],log2 fold change (defactinib),log2 fold change [2],log2 fold change (encorafenib),log2 fold change [3],log2 fold change (alisertib),log2 fold change [4],log2 fold change (gefitinib),log2 fold change (lapatinib),log2 fold change (pictilisib),log2 fold change (crizotinib),log2 fold change [5],log2 fold change (duvelisib),log2 fold change (gandotinib),log2 fold change (tozasertib),log2 fold change (doramapimod),log2 fold change (bafetinib),log2 fold change [6]
PDPK1 (UniProt O15530),0.009,-0.121,0.107,0.21,0.501 (active),-0.019,0.109,0.153,0.15,0.016,-0.04,-0.051,0.03,0.262,-0.039,0.092,-0.029,-0.012,-0.021,-0.211
PIGO (UniProt Q8TEQ8),0.038,-0.112,-0.095,0.046,0.143,0.019,-0.121,0.061,-0.073,0.013,0.047,0.133,-0.02,0.019,0.076,-0.193,0.117,-0.186,-0.026,0.037
PFKP (UniProt Q01813),0.019,0.031,0.029,-0.009,-0.016,-0.041,-0.001,-0.004,0.009,-0.006,-0.011,-0.014,0.014,0.033,-0.02,-0.034,-0.012,-0.015,0.005,-0.012
PMPCA (UniProt Q10713),-0.006,0.049,-0.045,0.004,-0.004,0.001,0.04,-0.03,0.003,-0.02,-0.02,-0.043,-0.048,-0.053,0.053,-0.004,0.016,0.079,0.046,0.025
PFDN2 (UniProt Q9UHV9),0.063,0.01,-0.035,0.026,-0.012,0.05,-0.025,0.033,0.007,0.012,-0.001,-0.017,0.054,0.365 (active),0,-0.1,0.053,0.005,-0.064,-0.13
PIR (UniProt O00625),0.006,0.019,-0.011,-0.032,0.012,0.003,-0.07,0.016,-0.008,-0.012,0.017,-0.05,0.019,0.099,-0.035,-0.058,-0.008,-0.021,0.008,-0.006
QKI (UniProt Q96PU8),-0.058,-0.005,0.024,0.029,-0.02,0.045,-0.206,0.069,0.009,0.021,-0.002,0.015,0.047,-0.212 (active),-0.017,0.163,-0.021,-0.043,-0.056,0.155
POLD1 (UniProt P28340),0.012,-0.075,0.035,0.027,0.011,0.008,0.074,0.007,0.007,-0.036,-0.014,-0.021,-0.022,0.013,-0.019,-0.061,0.003,0.02,-0.022,0.017
PRKCD (UniProt Q05655),-0.082,0.036,-0.012,-0.032,-0.003,-0.009,0.056,-0.031,0.235 (active),0.002,-0.143,0.003,-0.011,-0.135,0.024,0.009,0.015,0.005,-0.069,0.007
PI4K2A (UniProt Q9BTU6),-0.006,-0.037,0.021,-0.023,0.012,0.022,-0.092,-0.008,-0.056,0.021,-0.02,-0.036,0.003,-0.006,0.054,-0.03,-0.025,-0.008,0.008,0.014
PIK3R2 (UniProt O00459),0.023,-0.086,0.027,0.017,-0.009,0.009,-0.225,0.008,0.02,-0.052,-0.009,0.318 (active),-0.018,0.009,0.322 (active),0.043,0.009,0.014,-0.004,-0.016
PGRMC1 (UniProt O00264),-0.026,0.01,-0.022,0.02,-0.014,0.006,-0.258 (active),0.006,0.006,0.03,0.001,-0.023,0.057,-0.011,-0.024,0.047,0.035,-0.052,0.004,0.018
PSMB9 (UniProt P28065),-0.052,0.076,0.006,0.034,0.31,-0.076,0.027,-0.04,0.139,-0.016,-0.093,0.028,-0.098,-0.033,0.01,0.013,-0.087,-0.033,-0.25,0.022
PMS2 (UniProt P54278),-0.001,-0.129,0.03,0.021,0.103,0.038,0.089,0.009,0.02,0.024,0.016,0.021,-0.038,-0.036,0,-0.064,-0.014,-0.038,0.021,0.037
PHKA1 (UniProt P46020),0.047,-0.073,0.168,0.08,-0.029,0.004,0.065,-0.014,0.084,0.041,-0.117,-0.003,-0.001,-0.042,-0.044,0.069,0.009,0.024,0.051,-0.047
POLA1 (UniProt P09884),-0.01,-0.031,0.037,0.016,-0.004,0.022,0.061,-0.013,0.014,0.008,-0.022,-0.044,-0.03,-0.011,0.009,-0.016,0.003,0.01,-0.057,0.004
